Inconclusive results are not listed. Active and inactive are the calls of the source. Unless noted, calls follow the shape of the dose curve; as a rule, active = well fitted cell-killing curve with a large enough effect; inconclusive = small, poorly fitted or top-dose-only effect; inactive = flat fitted curve, though single readings scatter.
Assays:
[1] = Cell Viability - LYMP2-025 (AID 976); also: series mostly up to about 92 µM
Outline: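 In qHTS format, LYMP2-025 lymphoblastoid cells in complete culture medium received compound for 24 hr; ATP-based CellTiter-Glo signal gave viability, with AC50 derived by Hill equation.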

[2] = Cell Viability - LYMP2-002 (AID 977);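 also: series mostly up to about 92 µM; compound exposure lasted 24 h at 37 °C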
Outline: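 Human lymphoblastoid LYMP2-002 cells, 2500 per well, exposed to compounds for 24 h at 37 C in complete medium; viability read as intracellular ATP by CellTiter-Glo luminescence, AC50 from Hill fits.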

[3] = Cell Viability - LYMP2-006 (AID 978); also: series mostly up to about 92 µM; nearly all actives have a fitted effect of over 60% in size
Outline: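 Human lymphoblastoid cells, 2500 per well, were preincubated 5 hr at 37 C, then exposed to compounds for 24 hr at 37 C in complete medium. Viability was read as intracellular ATP by CellTiter-Glo luminescence; AC50 from Hill-equation fits of qHTS concentration-response data.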

[4] = Cell Viability - LYMP2-007 (AID 979);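 also: cells exposed to compound for 24 h before reading; nearly all actives have a fitted effect of over 60% in size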
Outline: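 Acute toxicity is scored as a concentration-dependent fall in intracellular ATP in human lymphoblastoid cells treated 24 hr at 37 C, measured by luciferase luminescence; Hill-equation modelling yields AC50.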

[5] = Cell Viability - LYMP2-008 (AID 980); also: nearly all actives have a fitted effect of over 60% in size
Outline: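 Acute cytotoxicity is scored as concentration-dependent loss of cellular ATP in a human lymphoblastoid line after 24 hr treatment at 37 C. ATP is quantified by luciferase luminescence.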

[6] = Cell Viability - LYMP2-010 (AID 981); also: nearly all actives have a fitted effect of over 55% in size
Outline: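 Acute toxicity is scored as a concentration-dependent loss of cellular ATP in human lymphoblastoid cells after 24 hr compound exposure in complete medium. Tetraoctylammonium bromide is the positive control.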

[7] = Cell Viability - LYMP2-012 (AID 982);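 also: cellular ATP by luciferase luminescence where a drop means cytotoxicity; cells exposed to compound for one day before reading; nearly all actives have a fitted effect of over 55% in size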
[8] = Cell Viability - LYMP2-014 (AID 983); also: series mostly up to about 92 µM; nearly all actives have a fitted effect of over 50% in size
Outline: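 Decrease in intracellular ATP after 24 hr treatment at 37 C, measured by luciferase luminescence, indicated cytotoxicity. Concentration-response data were fitted with the standard Hill equation to give AC50.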

[9] = Cell Viability - LYMP2-016 (AID 984); also: nearly all actives have a fitted effect of over 55% in size
Outline: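 Human lymphoblastoid cells (LYMP2-016), 2500/well in complete medium, preincubated 5 hr at 37 C, then compound-treated 24 hr at 37 C. Intracellular ATP read by CellTiter-Glo luminescence after 30 min at room temperature; AC50 from Hill-equation concentration-response fits.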

[10] = Cell Viability - LYMP2-018 (AID 985);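 also: compound exposure lasted 24 hr at 37 °C; nearly all actives have a fitted effect of over 50% in size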
Outline: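 Acute cytotoxicity is scored as a concentration-dependent drop in intracellular ATP after 24 hr exposure of the lymphoblastoid line in complete culture medium, measured by luciferase luminescence. Potency is expressed as AC50 from Hill modelling.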

[11] = Cell Viability - LYMP2-020 (AID 986); also: series mostly up to about 92 µM; nearly all actives have a fitted effect of over 55% in size
Outline: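 Acute cytotoxicity in a human lymphoblastoid line is scored as a concentration-dependent fall in cellular ATP after 24 hr at 37 C in complete medium. The positive control is tetraoctylammonium bromide, and potency is given as Hill-fit AC50.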

[12] = Cell Viability - LYMP2-022 (AID 987); also: nearly all actives have a fitted effect of over 55% in size
Outline: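 Acute toxicity in a human lymphoblastoid line is scored as decreased intracellular ATP after 24 hr compound treatment at 37 C. ATP is measured by CellTiter-Glo luminescence; curves are fitted with the Hill equation to give AC50.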

[13] = Cell Viability - LYMP2-024 (AID 988); also: nearly all actives have a fitted effect of over 60% in size
Outline: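 Acute toxicity is measured as concentration-dependent loss of intracellular ATP in a human lymphoblastoid line treated 24 hours at 37 C. Luciferase luminescence quantifies ATP; AC50 values come from standard Hill-equation modelling.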

[14] = Cell Viability - LYMP2-026 (AID 989); also: nearly all actives have a fitted effect of over 50% in size
Outline: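 Concentration-dependent loss of intracellular ATP in human lymphoblastoid cells after 24 hr at 37 C, quantified by luciferase luminescence. AC50 derived from standard Hill equation.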

[15] = Cell Viability - LYMP1-002 - Assay at 24 hr (AID 993)
Outline: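 qHTS, LYMP1-002 lymphoblastoid, 24 h cpd, 37 C, CellTiter-Glo ATP luminescence; AC50 via Hill eq.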

[16] = Cell Viability - LYMP1-002 - Assay at 40 hr (AID 994); also: nearly all actives have a fitted effect of over 60% in size
Outline: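 Viability in the human lymphoblastoid line was measured as intracellular ATP via CellTiter-Glo after 40 hr compound exposure. Tetraoctylammonium bromide served as positive control.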

[17] = qHTS Assay for Identification of Small Molecule Inducers of Hypoxia Response (AID 2120; active = well fitted curve in the direction sought with a large enough effect in the signal ratio, with a control signal flat, not every such curve was filed as active; the % refers to the signal ratio)
Outline: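 Induction of beta-lactamase reporter activity was measured in CellSensor HRE-bla ME-180 cells after 17 h compound treatment at 37 degrees C, using CCF4 substrate and the 460nm/530nm emission ratio to derive AC50 values.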

Measured: Potency

O=C(O)CNC(=O)c1ccc([N+](=O)[O-])cc1
inactive: all assays above

Cc1ccc(C)c([N+](=O)[O-])c1
not listed: [13] | [14]
inactive: all other assays above

O=C(O)c1cccc([N+](=O)[O-])c1
not listed: [13] | [14]
inactive: all other assays above

Nc1c(Cl)cc(Cl)cc1Cl
inactive: all assays above

CC(C)(C)OCC1CO1 (stereo unspecified)
inactive: all assays above

CC(C)C(C)C
not listed: [15]
inactive: all other assays above

CCCCOCCOCCOCCCC
inactive: all assays above

C=CC(=O)OCCCC
not listed: [15]
inactive: all other assays above

c1ccc2n[nH]nc2c1
inactive: all assays above

CC(=O)OC(C)=O
inactive: all assays above

Cc1ccc(C)c(O)c1
not listed: [14]
inactive: all other assays above

Cc1ccc2c(c1[N+](=O)[O-])C(=O)c1ccccc1C2=O
not listed: [13] | [14]
inactive: all other assays above

CC(=O)OCCC(C)C
not listed: [15]
inactive: all other assays above

From PubChem BioAssay (NCATS)
